Only some compounds are listed: those with a hit (about 12% of all), similar ones and a draw of the others.
AMA1 RON2 block: disrupts binding of P. falciparum AMA1 to RON2; AlphaScreen AMA1-biotinylated RON2 peptide binding; Potency, µM (highest dose often 58.2 µM), inactives show at the top dose activity change, negative = inhibition, actives largely listed as inhibitors; actives 0.2% (n = 360,000); AID 720542;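 note: 0% = vehicle wells and -100% = peptide control; nearly all actives have a fitted effect of over 45% in size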
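AMA1 (3D7) with his tag at 25 nM final met compounds first, then biotinylated RON2 peptide at 25 nM; detection used donor plus acceptor beads, 10 µg/mL apiece, read by AlphaScreen after 30 min at room temperature.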
Pf growth 96h: P. falciparum growth inhibition at 96 hours | P. falciparum luciferase reporter growth, 96 h | Potency, µM (top dose mostly 28.7 µM), without a hit: at the top dose activity change, negative = inhibition, most hits filed as inhibitors | actives 6.9% (n = 320,000) | AID 504834; note: % is set by controls: 0 for no effect and ±100 for the full control effect
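Infected RBCs, 2% Hct / 0.05% parasitemia final; luciferase-reporter P. falciparum; cpd 96 h, 37 C, 5% CO2; luciferase detection reagent; luminescence.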
Pf growth 48h: inhibits P. falciparum growth in the first generation, 48 h; P. falciparum luciferase growth in erythrocytes, 48 h; AID 504832; actives 5.9% (n = 310,000); Potency, µM (top dose mostly 28.7 µM), inactives show top-dose activity change, negative = inhibition, actives largely listed as inhibitors; note: % is set by controls: 0 for no effect and ±100 for the full control effect
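A one-generation exposure of luciferase-tagged malaria parasites in RPMI 1640/Albumax erythrocyte culture, 37 C and 5% CO2. Inhibition is inferred from decreased luminescence after adding detection reagent.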
NS1 function inh: influenza NS1 inhibition. Potency, µM (titrated, usually from 46.1 µM), for the others: at the top dose activity, positive = more growth. actives 0.4% (n = 270,000); calls by dose curve; note: actives are rising curves; nearly all actives have a fitted effect of over 50% in size
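In this qHTS, NS1 from influenza A is expressed in budding yeast, where it slows growth. Cells are switched from glucose to 2% galactose medium (pH 6.0, -URA), treated with compound, and growth recovery is read at OD600.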
HCV inh: blocks hepatitis C virus. Potency, µM (titrated, usually from 41.8 µM), without a hit: at the top dose activity change, negative = inhibition, actives largely listed as inhibitors. Huh7.5.1 HCVcc-Cre infection, luciferase reporter, 44 h. actives 3.4% (n = 340,000). AID 651820; note: % is set by controls: 0 for no effect and ±100 for the full control effect
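HCVcc-Cre virus at an moi near 0.5 was added right after compound to cells cultured 4 h from seeding (1,000 cells/well). Luciferase activity was determined 44 h later, 15 min after substrate addition at RT.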
SARS PLP yeast: blocks SARS-CoV papain-like protease in a yeast assay; S. cerevisiae expressing SARS-CoV PLpro, growth rescue; Potency, µM (series often up to 32.9 µM), for the others: at the top dose activity, positive = growth rescue, most hits filed as activators; actives 0.19% (n = 330,000); calls by dose curve; note: 0% is about no effect; nearly all actives have a fitted effect of over 55% in size
Active calls of the source: *; u = inconclusive; x = no result given. Unless noted, calls come from the whole dose curve; as a rule, active = well fitted curve in the direction sought with a large enough effect; inconclusive = small, poorly fitted or top-dose-only effect, or another doubt; inactive = no such curve, though single readings can be large; an effect the other way counts as inactive or inconclusive. Potency is the fitted concentration of half-maximal effect.

SMILES | AMA1 RON2 block | Pf growth 96h | Pf growth 48h | NS1 function inh | HCV inh | SARS PLP yeast
C(=N\N(Cc1ccccc1)c1ccccc1)/c1cccnc1 | -12.0% | 9.5% | 13.1µM* | x | -8.7% | -10.6%
C/C(CC(=O)Nc1ccccn1)=N\NC(=O)c1ccc2ccccc2c1 | 53.3% | 1.85µM* | 24.1% | -0.7% | 2.4% | 2.9%
Cc1ccc(C(=O)Cn2c(=N)n(N)c3ccccc32)cc1 | -4.5% | 292.6% | 56.9% | 23.7% | -7.5% | 3.2%
C=CCNC(=O)C(=O)N/N=C/c1ccco1 | 20.5% | u | 6.5% | 0.4% | -3.6% | -27.1%
O=[N+]([O-])c1ccccc1S(=O)(=O)Nc1cccnc1 | 1.9% | 0.0% | 182.0% | 1.6% | 0.1% | 3.3%
CCCN(CC(=O)Nc1ccc(F)c(F)c1F)C(=O)CN1C(=O)NC2(CCCCC2)C1=O | -3.2% | x | x | x | -4.4% | x
O=C(CSc1ccc(-c2nc3ccccc3[nH]2)cn1)N1CCN(C(=O)c2ccco2)CC1 | -1.4% | 0.8% | 13.1µM* | -20.9% | -25.8% | 11.4%
Cc1ccccc1C(=O)NC(=S)Nc1sc2c(c1C#N)CCC(C)C2 (stereo not given) | 23.0% | 14.3% | 53.7% | 18.9% | 13.6% | 2.2%
CCOC(=O)[C@H]1[C@H]2COc3cc(OC)ccc3[C@@H]2N2C(=O)N(c3ccc(Cl)cc3)C(=O)[C@@]12C | -15.8% | 5.22µM* | -94.5% | 12.4% | -22.1% | -7.0%
Cc1c(NC(=O)C(C)OC(=O)c2cccs2)c(=O)n(-c2ccccc2)n1C (stereo not given) | -2.0% | 19.2% | 4.6% | 3.7% | 0.5% | -7.7%
Cc1cc(C)n(-c2cc(N3CCN(C(=O)c4cccc(Br)c4)CC3)ccc2[N+](=O)[O-])n1 | -19.1% | 9.28µM* | u | -7.4% | u | -0.2%
NS(=O)(=O)c1ccc(NC(=S)NC(=O)C2CCCC2)cc1 | 7.9% | 1.85µM* | -12.8% | 4.3% | 12.6% | 8.3%
Cc1ccc(NC(=O)/C=C/c2ccco2)cc1S(=O)(=O)N1CCCCCC1 | -6.8% | x | x | x | 2.82µM* | x
Cc1nn(C)cc1C1C2=C(CC(C)(C)CC2=O)N(c2ccccc2)C2=C1C(=O)CC(C)(C)C2 | -6.1% | 3.7µM* | x | 5.0% | -1.7% | 12.4%
CCCn1c2ccc(/C(C)=N\O)cc2c2cc(/C(C)=N/O)ccc21 | 8.2% | 3.4% | u | 3.8% | 12.6µM* | -1.1%
COc1cccc(NC(=O)NCc2ccccc2F)c1 | 5.7% | -22.5% | 147.4% | -2.7% | u | 0.0%
C=CCNc1nnnc2c1sc1nc(N3CCOCC3)c3c(c12)CCCC3 | -0.5% | u | u | 4.1% | u | -0.3%
Cc1cc(C(=O)N2CCN(S(=O)(=O)c3ccc(F)c(Cl)c3)CC2)c(C)o1 | -2.5% | u | u | x | -6.0% | -4.6%
Cc1ccc(CN2C(=O)C(C)Oc3ccc(C)cc32)cc1 (stereo not given) | 18.4% | x | x | x | x | x
CC1(C)CC(=O)C=C(c2ccc(COC(=O)C3CC3)cc2)C1=O | -10.3% | x | x | x | x | x
Cc1ccn(CCC(=O)N2CCCC(CCC(=O)NCc3ccc(F)c(F)c3)C2)n1 (stereo not given) | 2.3% | 11.7µM* | -10.9% | -5.0% | 8.6% | 3.2%
O=C(c1ccc2c(=O)n(Cc3ccccc3Cl)c(=S)[nH]c2c1)N1CCCC1 | 14.7% | -6.8% | u | 3.8% | -1.0% | -0.3%
COc1ccccc1C(c1nnnn1CS(=O)(=O)c1ccc(C)cc1)N1CCSCC1 (stereo not given) | 0.3% | 99.6% | 9.28µM* | 1.2% | 1.2% | -1.4%
CC(NC(=O)Cc1ccsc1)c1ccc(Cl)cc1Cl (stereo not given) | 17.7% | u | u | -58.4% | -6.5% | -2.8%
CN(C)CCCN(C(=O)c1ccc2c(c1)OCCO2)c1nc2ccc(Cl)cc2s1 | x | 11.7µM* | 10.4µM* | -6.8% | x | -1.0%
c1ccc(-c2nc(NCc3cccnc3)c3ccccc3n2)cc1 | -2.7% | u | u | -48.8% | 10µM* | -20.6%
